Most compounds without a hit are left out; they make up all but 3.3% or so of the library.
AmpC inh no detg: AmpC beta-lactamase inhibition without detergent; P00811; AmpC nitrocefin hydrolysis, absorbance 480 nm, 0.0001% Triton; Potency, µM (titrated, usually from 57.1 µM), inactives show at the highest dose activity change, negative = inhibition, most hits filed as inhibitors; 0.52% of 330,000 active; AID 485341;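 note: plate controls were no compound for no effect and no enzyme for full effect; nearly all actives have a fitted effect of over 20% in size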
Target sequence (P00811 whole entry, looked up): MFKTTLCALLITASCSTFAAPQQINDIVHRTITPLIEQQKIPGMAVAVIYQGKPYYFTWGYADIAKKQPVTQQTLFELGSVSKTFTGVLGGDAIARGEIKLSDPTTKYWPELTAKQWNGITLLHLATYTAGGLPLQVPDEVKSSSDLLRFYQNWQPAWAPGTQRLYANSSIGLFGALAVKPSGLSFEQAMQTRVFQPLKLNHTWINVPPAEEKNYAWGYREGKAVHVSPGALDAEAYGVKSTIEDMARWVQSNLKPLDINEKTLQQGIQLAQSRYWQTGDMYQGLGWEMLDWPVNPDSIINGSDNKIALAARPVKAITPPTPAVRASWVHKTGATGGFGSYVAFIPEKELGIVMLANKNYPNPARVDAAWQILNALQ
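20 mM phosphate pH 7.0 + 0.01% (detergent screen) or 0.0001% Triton X-100; 5.3 nM AmpC reagent; cpd preinc 15 min RT; nitrocefin (800 uM stock) to start; A480 q20 s × 4 min; Activity was normalised to no-enzyme and no-compound control wells.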
Sm TGR inh: S. mansoni TGR enzyme inhibition; AID 485364; 3% of 360,000 active; Q962Y6; purified TGR, DTNB reduction, TNB absorbance 405 nm; Potency, µM (series often up to 114 µM), inactives show at the highest dose activity change, negative = inhibition, usual class: inhibitors; note: nearly all actives have a fitted effect of over 60% in size
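TGR 20 nM + NADPH 100 uM (dispensed conc.), cpd preinc 15 min RT; start with NADPH (500 uM addition) then DTNB (15 mM addition). Kinetic TNB absorbance, 405 nm filter. Four-parameter Hill fit across titration.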
AmpC inh detg: inhibitors of E. coli AmpC beta-lactamase with detergent; 0.041% of 370,000 active; Potency, µM (highest dose often 114 µM), inactives show at the top dose activity change, negative = inhibition, most hits filed as inhibitors; AID 485294; P00811; AmpC hydrolysis of nitrocefin, absorbance 480 nm, 0.01% Triton;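 note: 0% = no-compound wells and -100% = no-enzyme wells; nearly all actives have a fitted effect of over 25% in size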
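20 mM phosphate pH 7.0 + 0.01% (detergent screen) or 0.0001% Triton X-100; 5.3 nM AmpC reagent; cpd preinc 15 min RT; nitrocefin (800 uM stock) to start; A480 q20 s × 4 min; Activity was normalised to no-enzyme and no-compound control wells.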
Starred values were filed as active, the others as inactive; [ ] = remark or other dose. Calls come from the whole dose curve; as a rule, active = well fitted curve in the direction sought with a large enough effect; inconclusive = small, poorly fitted or top-dose-only effect, or another doubt; inactive = no such curve, though single readings can be large; an effect the other way counts as inactive or inconclusive. Unless noted, % is set by controls: 0 for no effect and ±100 for the full control effect; potency is the fitted concentration of half-maximal effect.

What do the screens show for `CCOc1ccccc1C(=O)Nc1cc2c(cc1N1CCOCC1)n(C)c(=O)n2C`?
Sm TGR inh: -8%; AmpC inh detg: -6%

What do the screens show for `CC(C)(C)NC(=O)CSc1nnc(C2CC2)n1-c1ccccc1`?
AmpC inh no detg: -43%[11.4 µM]; Sm TGR inh: 0%; AmpC inh detg: inconclusive

Results for CCC(=O)OCCNc1cc(Sc2nc3ccccc3s2)c2nonc2c1[N+](=O)[O-] ?
AmpC inh no detg: -34%; Sm TGR inh: 0.25µM*; AmpC inh detg: inconclusive

What do the screens show for `N#Cc1cccc(NC(=O)Nc2cccs2)c1`?
AmpC inh no detg: inconclusive; Sm TGR inh: -16%; AmpC inh detg: -1%

What do the screens show for `O=C(N/N=C(/CC(=O)c1cccs1)C(F)(F)F)c1ccc(O)cc1`?
AmpC inh no detg: 7.9µM*; Sm TGR inh: -13%; AmpC inh detg: -6%

Results for CN(C)/C=C/C(=O)c1ccc(Br)cc1 ?
AmpC inh no detg: -30%; AmpC inh detg: -5%

What do the screens show for `N#C/C(=C/c1ccc(N2CCOCC2)o1)c1ccc(Cl)cc1`?
AmpC inh no detg: 36%; Sm TGR inh: 1µM*; AmpC inh detg: 2%

How did Cc1ccc(C2(C(F)(F)F)NC(=O)N3CCCN=C3S2)cc1 (stereo not given) do in these assays?
AmpC inh no detg: -5%; Sm TGR inh: -1%; AmpC inh detg: -5%

How did Cc1cccc2c1NC(=O)C2(O)N1CCCC(C)C1 (stereo not given) do in these assays?
AmpC inh no detg: -2%; Sm TGR inh: -18%; AmpC inh detg: -13%

How did O=c1cc(-c2ccc(C3CCCCC3)cc2)[nH][nH]1 do in these assays?
AmpC inh no detg: 14µM*; Sm TGR inh: 4%; AmpC inh detg: -6%

Results for CCC1CO/C(=C(\C(Cl)=C(Cl)Cl)[N+](=O)[O-])N1Cc1ccc(Cl)nc1 (stereo not given) ?
AmpC inh no detg: -19%; Sm TGR inh: 0%; AmpC inh detg: -14%

What do the screens show for `Cc1c(C(=O)N2CCC(C)CC2)oc2ccc3c(c12)C(O)CC1(CCCCC1)O3` (stereo not given)?
AmpC inh no detg: 175%; Sm TGR inh: 0%; AmpC inh detg: 0%

Results for CC(NC(N)=O)C(=O)Nc1ccc(Cl)c(S(=O)(=O)Nc2ccc(Br)cc2)c1 (stereo not given) ?
AmpC inh no detg: -28%; Sm TGR inh: -6%; AmpC inh detg: -6%

Results for CC(NC(=O)c1ccnn1C)C1CCCO1 (stereo not given) ?
AmpC inh no detg: -10%; AmpC inh detg: 0%

Results for CC1=C(C(=O)OCCCBr)C(c2ccc3c(c2)OCO3)NC(=O)N1 (stereo not given) ?
AmpC inh no detg: -10%; Sm TGR inh: 25µM*; AmpC inh detg: 7%

What do the screens show for `CCOC(=O)C1(Cc2ccccc2C)CCCN(Cc2cn(C)nc2C)C1` (stereo not given)?
AmpC inh no detg: 55%; Sm TGR inh: -2%; AmpC inh detg: -9%

How did CCN(CC)C1=CC(=O)OC12CCCCC2 do in these assays?
AmpC inh no detg: -10%; Sm TGR inh: 1.6µM*; AmpC inh detg: -7%

What do the screens show for `Cc1ccccc1OCC(=O)N/N=C/c1ccc([N+](=O)[O-])o1`?
AmpC inh no detg: -10%; Sm TGR inh: inconclusive; AmpC inh detg: 4%

What do the screens show for `COc1ccc(C(=O)N(C)Cc2ccc(C)o2)cc1OC1CCN(C(C)=O)CC1`?
AmpC inh no detg: 43%; Sm TGR inh: 25µM*; AmpC inh detg: -10%

Results for CCOC(=O)C(=CNNc1cccc(Cl)c1)C(=O)OCC ?
AmpC inh no detg: -2%; Sm TGR inh: 8.9µM*; AmpC inh detg: 9%

What do the screens show for `COc1ccc(S(=O)(=O)N2CCC(C(=O)NN3CCCCC3)CC2)cc1OC`?
AmpC inh no detg: -7%; Sm TGR inh: 1%; AmpC inh detg: -5%

How did CCOC(=O)c1c(Nc2ccc(O)cc2)nnc(-c2ccccc2)c1-c1ccccc1 do in these assays?
Sm TGR inh: 45µM*; AmpC inh detg: 6%

Results for Cc1cccc(CN2CCCC(C(=O)N3CCCCC3)C2)c1 (stereo not given) ?
AmpC inh no detg: -19%; Sm TGR inh: 1%; AmpC inh detg: -3%

Results for CCCCCCSc1ccc(-c2nc3cnccn3c2NCCCC)cc1 ?
AmpC inh no detg: 25%

Bioassay records as filed in PubChem BioAssay.
